The target in test [1] is Serine/threonine-protein kinase pim-2 (Homo sapiens) (UniProt Q9P1W9). As to conditions: at 1 µM.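 Further: each value is a mean of the inhibition measurements against the kinase.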
Test [2] deals with Serine/threonine-protein kinase pim-3 (Homo sapiens) (UniProt Q86V86). As to conditions: at 0.1 µM.
The target is the same in test [3]. The following applies: at 1 µM.
For test [4], the target named is T1, MAP kinase-activated protein kinase 5 (Homo sapiens) (UniProt Q8IW41).
T1 sequence (whole entry): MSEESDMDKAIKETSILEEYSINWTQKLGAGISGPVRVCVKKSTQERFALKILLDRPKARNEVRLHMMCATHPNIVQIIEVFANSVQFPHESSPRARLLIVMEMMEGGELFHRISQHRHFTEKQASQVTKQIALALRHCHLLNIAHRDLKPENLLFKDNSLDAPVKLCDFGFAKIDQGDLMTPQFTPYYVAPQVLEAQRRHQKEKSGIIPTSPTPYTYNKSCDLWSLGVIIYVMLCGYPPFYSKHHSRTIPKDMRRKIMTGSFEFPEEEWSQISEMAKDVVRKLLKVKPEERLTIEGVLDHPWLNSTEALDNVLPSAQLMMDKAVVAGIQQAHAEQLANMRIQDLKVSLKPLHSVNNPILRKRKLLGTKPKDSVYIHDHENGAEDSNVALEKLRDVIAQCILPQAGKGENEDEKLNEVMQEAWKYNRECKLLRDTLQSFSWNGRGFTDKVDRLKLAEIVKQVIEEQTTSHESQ
As to conditions: at 0.1 µM.

The target of test [5] is T1, MAP kinase-activated protein kinase 5 (Homo sapiens). The following applies: at 1 µM.
Test [6] concerns the target Serine/threonine-protein kinase SIK1 (Homo sapiens) (UniProt P57059). As to conditions: at 0.1 µM.
Test [7] shares this target. The following applies: at 1 µM.
For test [8], the target named is Serine/threonine-protein kinase SIK2 (Homo sapiens) (UniProt Q9H0K1). As to conditions: at 0.1 µM.
Test [9] has the same target. As to conditions: at 1 µM.
Test [10] concerns the target T2, Serine/threonine-protein kinase TBK1 (Homo sapiens) (UniProt Q9UHD2).
T2 sequence (whole entry): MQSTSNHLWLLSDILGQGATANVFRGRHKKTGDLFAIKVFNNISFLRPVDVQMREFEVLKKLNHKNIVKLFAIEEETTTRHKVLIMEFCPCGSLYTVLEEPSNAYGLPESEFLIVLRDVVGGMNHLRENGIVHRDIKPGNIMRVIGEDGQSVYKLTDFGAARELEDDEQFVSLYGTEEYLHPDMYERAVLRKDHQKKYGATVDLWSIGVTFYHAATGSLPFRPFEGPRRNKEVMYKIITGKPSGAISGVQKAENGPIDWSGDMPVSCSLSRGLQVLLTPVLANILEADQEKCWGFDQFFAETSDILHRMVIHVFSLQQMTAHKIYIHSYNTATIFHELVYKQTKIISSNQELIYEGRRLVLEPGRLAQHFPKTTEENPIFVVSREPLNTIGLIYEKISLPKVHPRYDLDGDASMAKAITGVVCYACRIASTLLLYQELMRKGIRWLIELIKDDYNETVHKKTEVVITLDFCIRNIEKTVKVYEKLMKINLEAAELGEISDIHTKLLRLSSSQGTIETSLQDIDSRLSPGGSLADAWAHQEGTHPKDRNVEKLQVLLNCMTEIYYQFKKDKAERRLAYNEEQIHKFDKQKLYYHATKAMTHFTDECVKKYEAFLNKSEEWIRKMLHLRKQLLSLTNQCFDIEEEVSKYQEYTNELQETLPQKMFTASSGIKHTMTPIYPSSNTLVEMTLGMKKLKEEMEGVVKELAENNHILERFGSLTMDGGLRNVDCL
As to conditions: at 0.1 µM.

The target in test [11] is T2, Serine/threonine-protein kinase TBK1 (Homo sapiens). The following applies: at 1 µM.
The target in test [12] is T3, Testis-specific serine/threonine-protein kinase 1 (Homo sapiens) (UniProt Q9BXA7).
T3 sequence (whole entry): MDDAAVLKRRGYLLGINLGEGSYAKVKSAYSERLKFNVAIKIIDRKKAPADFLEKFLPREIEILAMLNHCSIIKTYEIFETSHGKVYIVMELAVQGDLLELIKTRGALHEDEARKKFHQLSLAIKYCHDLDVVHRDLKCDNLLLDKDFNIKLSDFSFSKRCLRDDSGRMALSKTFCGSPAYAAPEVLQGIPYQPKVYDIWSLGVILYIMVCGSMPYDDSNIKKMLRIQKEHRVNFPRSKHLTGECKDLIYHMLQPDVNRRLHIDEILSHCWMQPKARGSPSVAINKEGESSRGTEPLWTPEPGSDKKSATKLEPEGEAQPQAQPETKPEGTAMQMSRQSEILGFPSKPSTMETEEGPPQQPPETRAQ
As to conditions: at 0.1 µM.

For test [13], the target named is T3, Testis-specific serine/threonine-protein kinase 1 (Homo sapiens). As to conditions: at 1 µM.
Test [14] has as its target T4, Testis-specific serine/threonine-protein kinase 2 (Homo sapiens) (UniProt Q96PF2).
T4 sequence (whole entry): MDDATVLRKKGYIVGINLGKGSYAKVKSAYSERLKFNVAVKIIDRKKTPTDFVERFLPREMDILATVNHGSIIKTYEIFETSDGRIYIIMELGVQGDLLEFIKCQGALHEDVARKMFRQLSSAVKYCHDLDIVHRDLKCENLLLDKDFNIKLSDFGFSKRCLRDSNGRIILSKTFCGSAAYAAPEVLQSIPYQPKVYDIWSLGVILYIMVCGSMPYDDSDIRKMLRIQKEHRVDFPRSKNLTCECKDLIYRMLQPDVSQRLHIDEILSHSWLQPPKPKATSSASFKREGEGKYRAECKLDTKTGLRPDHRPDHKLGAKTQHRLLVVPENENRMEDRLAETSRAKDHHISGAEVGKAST
The following applies: at 0.1 µM.

For test [15], the target named is T4, Testis-specific serine/threonine-protein kinase 2 (Homo sapiens). The following applies: at 1 µM.
Test [16] has as its target Casein kinase I isoform alpha (Homo sapiens) (UniProt P48729). As to conditions: at 0.1 µM.
The target is the same in test [17]. As to conditions: at 1 µM.
For test [18], the target named is Casein kinase I isoform gamma-1 (Homo sapiens) (UniProt Q9HCP0). As to conditions: at 0.1 µM.
Test [19] has the same target. The following applies: at 1 µM.
The target in test [20] is Casein kinase I isoform gamma-2 (Homo sapiens) (UniProt P78368). As to conditions: at 0.1 µM.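 Further: values are mean inhibition figures reported as part of the GSK PKIS dataset.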
Sequence of Casein kinase I isoform gamma-2 (Homo sapiens) (P78368 whole entry, looked up, canonical isoform): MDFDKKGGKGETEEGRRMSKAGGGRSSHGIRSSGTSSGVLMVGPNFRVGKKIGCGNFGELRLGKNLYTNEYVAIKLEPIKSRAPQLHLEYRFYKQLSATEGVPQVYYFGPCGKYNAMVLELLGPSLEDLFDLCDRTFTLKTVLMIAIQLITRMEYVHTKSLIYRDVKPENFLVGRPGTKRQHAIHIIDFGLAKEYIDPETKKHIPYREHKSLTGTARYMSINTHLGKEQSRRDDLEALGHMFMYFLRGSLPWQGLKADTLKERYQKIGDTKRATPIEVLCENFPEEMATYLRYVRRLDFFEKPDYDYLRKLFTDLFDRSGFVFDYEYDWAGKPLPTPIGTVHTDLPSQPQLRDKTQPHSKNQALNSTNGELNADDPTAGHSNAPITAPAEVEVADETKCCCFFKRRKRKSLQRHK

Sequence of Serine/threonine-protein kinase SIK2 (Homo sapiens) (Q9H0K1 whole entry, looked up): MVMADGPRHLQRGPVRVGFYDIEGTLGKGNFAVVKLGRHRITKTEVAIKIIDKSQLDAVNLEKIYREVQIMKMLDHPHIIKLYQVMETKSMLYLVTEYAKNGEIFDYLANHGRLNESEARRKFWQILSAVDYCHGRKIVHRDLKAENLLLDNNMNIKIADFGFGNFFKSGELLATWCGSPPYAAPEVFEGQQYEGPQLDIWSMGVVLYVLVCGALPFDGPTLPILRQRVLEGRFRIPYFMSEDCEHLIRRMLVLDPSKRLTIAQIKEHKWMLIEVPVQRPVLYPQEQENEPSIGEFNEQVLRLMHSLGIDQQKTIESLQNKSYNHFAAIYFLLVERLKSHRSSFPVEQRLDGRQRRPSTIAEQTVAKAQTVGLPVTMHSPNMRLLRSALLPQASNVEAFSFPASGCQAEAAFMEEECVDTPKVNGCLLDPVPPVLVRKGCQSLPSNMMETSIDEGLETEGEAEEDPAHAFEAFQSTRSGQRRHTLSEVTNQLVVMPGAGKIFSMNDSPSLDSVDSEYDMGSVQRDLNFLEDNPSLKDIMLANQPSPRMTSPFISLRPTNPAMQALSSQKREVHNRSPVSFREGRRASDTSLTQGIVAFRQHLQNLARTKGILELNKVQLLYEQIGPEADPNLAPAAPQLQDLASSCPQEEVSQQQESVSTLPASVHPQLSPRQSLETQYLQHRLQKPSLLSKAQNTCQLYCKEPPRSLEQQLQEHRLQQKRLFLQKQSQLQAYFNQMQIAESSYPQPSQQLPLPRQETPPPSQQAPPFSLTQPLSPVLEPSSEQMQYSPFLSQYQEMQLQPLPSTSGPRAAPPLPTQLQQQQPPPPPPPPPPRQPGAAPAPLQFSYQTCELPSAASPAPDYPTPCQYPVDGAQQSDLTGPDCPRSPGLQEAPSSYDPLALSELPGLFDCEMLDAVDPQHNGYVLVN
Sequence of Serine/threonine-protein kinase pim-2 (Homo sapiens) (Q9P1W9 whole entry, looked up): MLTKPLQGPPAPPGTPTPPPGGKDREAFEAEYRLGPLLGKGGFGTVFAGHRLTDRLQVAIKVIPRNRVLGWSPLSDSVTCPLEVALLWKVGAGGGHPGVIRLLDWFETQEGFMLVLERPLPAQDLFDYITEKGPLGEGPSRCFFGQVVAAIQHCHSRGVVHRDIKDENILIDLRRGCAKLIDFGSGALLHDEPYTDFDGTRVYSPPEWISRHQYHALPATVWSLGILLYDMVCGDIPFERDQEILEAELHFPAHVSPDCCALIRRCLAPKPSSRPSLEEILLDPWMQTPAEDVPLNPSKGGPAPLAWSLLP
Sequence of Casein kinase I isoform alpha (Homo sapiens) (P48729 2-337 limits assumed): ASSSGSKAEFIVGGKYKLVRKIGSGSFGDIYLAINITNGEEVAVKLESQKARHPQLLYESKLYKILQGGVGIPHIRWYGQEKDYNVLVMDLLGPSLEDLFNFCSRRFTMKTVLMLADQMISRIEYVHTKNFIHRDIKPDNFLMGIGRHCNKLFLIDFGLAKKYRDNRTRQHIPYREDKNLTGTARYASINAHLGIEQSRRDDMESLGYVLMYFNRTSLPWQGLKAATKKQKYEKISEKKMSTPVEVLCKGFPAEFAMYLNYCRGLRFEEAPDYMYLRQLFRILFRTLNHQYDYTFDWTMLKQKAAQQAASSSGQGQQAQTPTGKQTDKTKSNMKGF
Sequence of Casein kinase I isoform gamma-1 (Homo sapiens) (Q9HCP0 whole entry, looked up, canonical isoform): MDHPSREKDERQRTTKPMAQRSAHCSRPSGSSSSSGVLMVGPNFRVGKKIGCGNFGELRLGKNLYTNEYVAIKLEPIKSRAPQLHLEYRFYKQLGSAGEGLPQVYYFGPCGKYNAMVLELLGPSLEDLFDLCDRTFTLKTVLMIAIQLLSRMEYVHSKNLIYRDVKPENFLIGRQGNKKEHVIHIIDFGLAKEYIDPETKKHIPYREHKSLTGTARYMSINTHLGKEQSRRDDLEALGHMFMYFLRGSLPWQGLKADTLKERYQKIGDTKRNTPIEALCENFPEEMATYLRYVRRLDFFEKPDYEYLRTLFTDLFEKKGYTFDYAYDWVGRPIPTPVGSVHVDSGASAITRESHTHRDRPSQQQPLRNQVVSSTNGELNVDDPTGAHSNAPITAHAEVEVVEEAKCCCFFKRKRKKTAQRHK
Sequence of Serine/threonine-protein kinase SIK1 (Homo sapiens) (P57059 whole entry): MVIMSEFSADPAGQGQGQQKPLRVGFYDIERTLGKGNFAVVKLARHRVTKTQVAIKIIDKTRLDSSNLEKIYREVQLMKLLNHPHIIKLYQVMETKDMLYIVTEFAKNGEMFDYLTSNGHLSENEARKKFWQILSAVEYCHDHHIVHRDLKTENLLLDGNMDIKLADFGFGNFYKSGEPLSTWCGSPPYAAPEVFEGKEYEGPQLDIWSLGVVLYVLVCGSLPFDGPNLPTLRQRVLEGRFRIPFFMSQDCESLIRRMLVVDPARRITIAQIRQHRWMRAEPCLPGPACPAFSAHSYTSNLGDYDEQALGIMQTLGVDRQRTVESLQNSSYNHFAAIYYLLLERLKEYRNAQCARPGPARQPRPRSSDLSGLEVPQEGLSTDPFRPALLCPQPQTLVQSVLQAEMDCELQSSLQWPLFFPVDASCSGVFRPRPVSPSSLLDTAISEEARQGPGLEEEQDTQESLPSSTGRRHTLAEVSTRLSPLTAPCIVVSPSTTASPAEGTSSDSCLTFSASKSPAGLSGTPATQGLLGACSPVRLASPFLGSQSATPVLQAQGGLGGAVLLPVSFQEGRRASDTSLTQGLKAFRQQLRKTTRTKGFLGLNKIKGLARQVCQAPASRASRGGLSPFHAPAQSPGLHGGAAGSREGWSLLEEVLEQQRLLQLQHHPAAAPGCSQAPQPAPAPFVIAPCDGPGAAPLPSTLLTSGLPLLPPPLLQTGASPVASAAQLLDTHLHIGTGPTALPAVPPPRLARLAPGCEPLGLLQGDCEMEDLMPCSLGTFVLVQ

`c1ccc(Oc2ccc(Nc3ncc(-c4ccccc4)o3)cc2)cc1`: the inhibition (as a rule, the change of the read-out against control, counted positive when it falls) amounted to 0.53% in test [1]; 0.36% in test [2]; 1.18% in [3]; 0.66% in test [4]; 0.94% in [5]; 2.57% in test [6]. For the same compound, the inhibition in test [7] was 3.12%; in [8], 1.87%; in test [9] it was 1.2%; in test [10], 3.15%; in test [11] it was 2.41%; in [12], 1.11%. Moreover, the inhibition in [13] amounted to 1.56%; in test [14] it was 0.35%; in test [15], 0.74%; in test [16], 5.38%; in [17], 7.2%; in test [18] it was 0.74%. The inhibition was 2.02% in [19] and 0.49% in test [20].
For the compound `CCN(CC)Cc1ccc(Nc2nccc(-c3cnn4ncccc34)n2)cc1`, the inhibition was -0.59% in [1]; 6.38% in test [2]; 37.2% in test [3]; 1.44% in test [4]; 2.13% in test [5]; 2.61% in test [6]. Also, the inhibition in [7] is 24.1%; in [8], 10.8%; in [9] it was 47.2%; in [10] it was 5.04%; in [11] it was 12.3%; in test [12], 5.5%. Further, the inhibition was found to be 26.5% in test [13]; 0.81% in [14]; 2.16% in test [15]; 15.2% in test [16]; 54.3% in test [17]; 2.36% in test [18]. In addition, the inhibition in test [19] was determined as 6.01%; in test [20], 1.79%.
For `CN(C)c1ccc2c(c1)/C(=C/Nc1ccc(S(N)(=O)=O)cc1)C(=O)N2`, the inhibition in test [1] stood at 1.18%; in test [2], 0.39%; in test [3], 0.56%; in [4], 0.23%; in test [5], 0.46%; in test [6], 3.94%. Also, the inhibition in test [7] is 14.7%; in test [8], 5.24%; in test [9] it was 18.2%; in [10], 6.65%; in test [11], 49.7%; in [12], 2.84%. Besides, the inhibition stood at 9.92% in [13]; 0.44% in [14]; 1.25% in test [15]; 1.06% in test [16]; 2.88% in [17]; 1.12% in test [18]. The inhibition in test [19] amounted to 1.57%; in [20] it was 1.13%.
In the case of `O=C(Nc1n[nH]c2nc(-c3ccc(O)cc3)c(Br)cc12)C1CC1`, the inhibition in test [1] is 75.2%; in test [2] it was 31.9%; in [3], 73.9%; in test [4], 2.42%; in test [5], 3.04%; in test [6] it was 6.92%. The inhibition in test [7] turned out to be 17.1%; in test [8], 14.2%; in test [9] it was 19.9%; in test [10], 4.12%; in test [11] it was 22.6%; in test [12], 5.99%. Moreover, the inhibition in test [13] came to 5.96%; in [14], 3.73%; in test [15], 4.53%; in test [16], 4.72%; in test [17], 5.83%; in test [18], 4.64%. Further, the inhibition in [19] was 5.67%; in test [20], 4.14%.
Turning to `FC(F)(F)c1cccc(Nc2nccc(-c3cnn4nc(-c5ccccc5)ccc34)n2)c1`, the inhibition is 1.06% in [1]; -0.15% in test [2]; -0.3% in test [3]; 0.76% in test [4]; 0.4% in [5]; -0.41% in test [6]. Moreover, the inhibition is 7% in test [7]; 2.43% in test [8]; 5.47% in test [9]; -0.2% in [10]; 4.35% in test [11]; 1.23% in [12]. The inhibition in test [13] is 2.01%; in [14], 1.62%; in [15], 0.24%; in test [16] it was -0.33%; in test [17], 1.52%; in test [18], 2.48%. The inhibition in [19] was 2.54%; in test [20], 2.27%.
In the case of `NCc1ccc(-n2c(-c3nonc3N)nc3cnccc32)cc1`, the inhibition in test [1] was found to be 45.2%; in [2], 16.4%; in test [3], 68.5%; in test [4] it was 1.5%; in test [5], 1.55%; in test [6], 5.74%. Also, the inhibition in test [7] was found to be 11.6%; in test [8], 5.87%; in test [9], 15.8%; in test [10], 4.35%; in test [11] it was 11.6%; in test [12] it was 9.68%. The inhibition in test [13] stood at 32.2%; in [14] it was 3.06%; in [15], 3.08%; in test [16] it was 3.56%; in [17] it was 9.76%; in test [18] it was 5.74%. The values for the inhibition in test [19] and in test [20] were 8.48% and 3.49%, respectively.
As to `COc1cc(C)c(N(C)C(=O)CN(C)C)cc1Nc1nc(Nc2cccc(F)c2C(N)=O)c2cc[nH]c2n1`, the inhibition in [1] is -2.78%; in test [2], -0.52%; in [3], 0.76%; in test [4], 0.02%; in test [5], -1.14%; in test [6], 3.07%. Further, the inhibition is 5.4% in [7]; 4.5% in [8]; 2.04% in test [9]; 1.26% in test [10]; 3.23% in test [11]; 3.79% in test [12]. Further, the inhibition is 16.4% in test [13]; 1.25% in test [14]; 4.87% in test [15]; -0.71% in test [16]; 6% in test [17]; -0.75% in test [18]. In addition, the inhibition in test [19] was 11.3%; in [20], -2.38%.
Regarding `C/C(Nc1ccc(S(N)(=O)=O)cc1)=C1/C(=O)Nc2ccccc21`, the inhibition in test [1] was 0.33%; in [2], 0.02%; in [3], 1.7%; in test [4], -0.26%; in test [5], 1.08%; in [6] it was -7.25%. Further, the inhibition is -0.38% in test [7]; -6.72% in test [8]; -0.55% in test [9]; 0.77% in [10]; 4.75% in test [11]; 0.79% in [12]. The inhibition in test [13] is 5.46%; in [14], -0.65%; in test [15] it was 1.13%; in test [16] it was 2.64%; in test [17], 8.53%; in [18], -0.74%. In addition, the inhibition in test [19] stood at 6.33%; in test [20], 1.03%.

Source of the values: ChEMBL document CHEMBL1961873, “Compounds: GSK PKIS; Assays: Nanosyn kinase panel” (2012).
